The text below walks through data of PubChem BioAssay (NCATS).

Inconclusive results are not listed. Values without a mark were called inactive. Calls of active or inactive are those of the source. The call rests on the fitted dose curve; in most records, active means well fitted curve in the direction sought with a large enough effect; inconclusive means small, poorly fitted or top-dose-only effect, or another doubt; inactive means no such curve, though single readings can be large; an effect the other way counts as inactive or inconclusive.

The target in test [1] is Rap guanine nucleotide exchange factor 3 (Homo sapiens) (UniProt O95398). As to the kind of experiment: Confirmatory qHTS for antagonist of cAMP-regulated guanine nucleotide exchange factor 3 (EPAC1) (AID 1645880). Further: nearly all actives have a fitted effect of over 55% in size. Further: potency means the concentration at half of the fitted maximal effect. A digest of the protocol:
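Released BODIPY-GDP fluoresces less than Rap1-bound BODIPY-GDP; the signal is followed at 480/540 nm at 5-min intervals over 30 min, after 5 min at room temperature. Reactions contain 100 nM EPAC1, 250 nM RAP1B-BODIPY-GDP and 50 uM GDP; results are normalized to ATA and DMSO.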
For orientation: qHTS replaces the single test concentration by a dilution series.

The target is the same in test [2]. As to the kind of experiment: Confirmatory qHTS for agonist of cAMP-regulated guanine nucleotide exchange factor 3 (EPAC1) (AID 1645881).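 Further: EPAC1 catalysed release of BODIPY-GDP from Rap1B seen as fluorescence loss; 100% = effect of cAMP agonist control; nearly all actives have a fitted effect of over 75% in size.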
Test [3] has as its target Rap guanine nucleotide exchange factor 4 (Homo sapiens) (UniProt Q8WZA2). As to the kind of experiment: Confirmatory qHTS for agonist of cAMP-regulated guanine nucleotide exchange factor 4 (EPAC2) (AID 1645884).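 Further: nucleotide exchange releases bodipy-GDP from Rap1 and this lowers its fluorescence; on the % scale 0 is the no-effect control and ±100 the full control effect; nearly all actives have a fitted effect of over 65% in size.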
Test [4] shares this target. As to the kind of experiment: Confirmatory qHTS for antagonist of cAMP-regulated guanine nucleotide exchange factor 4 (EPAC2) (AID 1645885). Further: nearly all actives have a fitted effect of over 25% in size. On activity change, negative = inhibition: on the % scale 0 is the no-effect control and ±100 the full control effect.
Test [5] has as its target Rap guanine nucleotide exchange factor 3 (Homo sapiens) (UniProt O95398). As to the kind of experiment: Counterscreen qHTS for antagonist of cAMP-regulated guanine nucleotide exchange factor 3 (EPAC1) (AID 1645888). Further: % of control where 0% means no effect. Put shortly:
(§1)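 Rap1B–BODIPY-GDP (250 nM) with 50 uM GDP; compounds pin-transferred to 9.74 nM–152 uM final (activator) or from 7.32 nM upwards (inhibitor). Fluorescence Ex/Em 480/540 nm read at 5 and 30 min, then after adding cAMP or buffer, at room temperature.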

The target is the same in test [6]. As to the kind of experiment: Counterscreen qHTS for agonist of cAMP-regulated guanine nucleotide exchange factor 3 (EPAC1) (AID 1645889). Further: % of control where 0% means no effect; nearly all actives have a fitted effect of over 40% in size. Put shortly: as §1

Rap guanine nucleotide exchange factor 4 (Homo sapiens), sequence (Q8WZA2 whole entry, looked up): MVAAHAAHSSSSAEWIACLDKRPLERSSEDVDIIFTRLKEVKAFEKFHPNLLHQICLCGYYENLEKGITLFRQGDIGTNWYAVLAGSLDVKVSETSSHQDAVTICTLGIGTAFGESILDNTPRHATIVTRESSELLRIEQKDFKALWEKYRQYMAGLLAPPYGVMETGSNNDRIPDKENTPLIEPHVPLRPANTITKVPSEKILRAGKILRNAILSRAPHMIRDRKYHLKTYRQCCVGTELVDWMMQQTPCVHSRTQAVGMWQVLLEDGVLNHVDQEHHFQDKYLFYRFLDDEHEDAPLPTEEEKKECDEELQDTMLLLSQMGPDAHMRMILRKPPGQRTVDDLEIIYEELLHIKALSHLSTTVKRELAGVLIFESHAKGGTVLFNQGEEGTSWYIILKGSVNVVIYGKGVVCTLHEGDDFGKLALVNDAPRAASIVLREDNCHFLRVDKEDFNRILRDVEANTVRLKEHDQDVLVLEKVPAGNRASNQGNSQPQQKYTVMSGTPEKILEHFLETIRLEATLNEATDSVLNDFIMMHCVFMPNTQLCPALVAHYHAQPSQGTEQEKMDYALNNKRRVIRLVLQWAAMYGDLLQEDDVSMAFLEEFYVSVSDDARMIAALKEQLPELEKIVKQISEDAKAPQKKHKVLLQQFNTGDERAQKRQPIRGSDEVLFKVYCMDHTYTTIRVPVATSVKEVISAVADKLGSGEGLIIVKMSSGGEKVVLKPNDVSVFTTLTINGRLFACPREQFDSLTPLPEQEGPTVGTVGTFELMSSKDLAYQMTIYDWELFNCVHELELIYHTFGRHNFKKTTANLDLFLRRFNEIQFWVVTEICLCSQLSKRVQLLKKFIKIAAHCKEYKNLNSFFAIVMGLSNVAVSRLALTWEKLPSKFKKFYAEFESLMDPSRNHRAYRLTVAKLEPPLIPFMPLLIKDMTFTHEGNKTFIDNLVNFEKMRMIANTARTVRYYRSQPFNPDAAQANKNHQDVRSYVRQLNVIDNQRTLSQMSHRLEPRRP
Rap guanine nucleotide exchange factor 3 (Homo sapiens), sequence (O95398 whole entry, looked up): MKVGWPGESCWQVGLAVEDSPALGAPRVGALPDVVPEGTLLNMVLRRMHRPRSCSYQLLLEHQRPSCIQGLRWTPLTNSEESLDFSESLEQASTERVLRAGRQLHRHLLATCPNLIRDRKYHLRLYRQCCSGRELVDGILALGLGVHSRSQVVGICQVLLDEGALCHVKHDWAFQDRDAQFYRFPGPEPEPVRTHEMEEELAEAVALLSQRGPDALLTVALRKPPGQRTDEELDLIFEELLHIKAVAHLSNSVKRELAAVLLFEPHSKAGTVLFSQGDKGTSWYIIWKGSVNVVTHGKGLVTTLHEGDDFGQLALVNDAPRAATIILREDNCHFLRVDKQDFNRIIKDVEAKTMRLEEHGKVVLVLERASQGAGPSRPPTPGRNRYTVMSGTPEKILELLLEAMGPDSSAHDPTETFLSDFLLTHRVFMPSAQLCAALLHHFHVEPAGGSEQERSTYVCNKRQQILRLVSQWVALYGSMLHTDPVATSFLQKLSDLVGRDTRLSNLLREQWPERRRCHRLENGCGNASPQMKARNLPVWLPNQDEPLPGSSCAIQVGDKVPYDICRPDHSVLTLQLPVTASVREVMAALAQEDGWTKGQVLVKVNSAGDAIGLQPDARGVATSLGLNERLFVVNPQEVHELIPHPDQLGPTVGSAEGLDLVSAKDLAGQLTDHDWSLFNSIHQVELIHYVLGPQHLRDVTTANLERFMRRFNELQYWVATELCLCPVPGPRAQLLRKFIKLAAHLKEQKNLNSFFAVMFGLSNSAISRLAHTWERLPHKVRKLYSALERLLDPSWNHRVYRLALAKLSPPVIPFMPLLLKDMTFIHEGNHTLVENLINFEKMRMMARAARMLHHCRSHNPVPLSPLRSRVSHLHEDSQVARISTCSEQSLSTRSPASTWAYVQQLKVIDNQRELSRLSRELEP

As for `CCOc1cc(/C=C2\C(=N)N3N=C(S(=O)(=O)CC)SC3=NC2=O)ccc1OC(=O)c1ccco1`, the Potency in test [1] was 30.1 µM (active). The Potency entry in test [2], in test [3], in test [4], in test [5] and in test [6] was “inactive” throughout.

Consider `O=C(c1ccc(Cl)cc1)C(CN1CCCCC1)c1ccccc1` (configuration not stated), for which, in test [1], the Potency was 37.9 µM (active). Further, the Potency entry in test [2], in test [3], in test [4], in test [5] and in test [6] was “inactive” each time.

For `Cc1cn(S(=O)(=O)c2ccccc2[N+](=O)[O-])cn1`, the Potency result in test [1], in test [2] and in test [4] was “inactive” in each case. The activation in test [3] is 0.773% [at 17.1 µM, percent relative to cAMP agonist control]; in test [6], -4.19% [at 30.8 µM]. Further, the activity change, negative = inhibition in test [5] was -3.67% [at 30.8 µM].

As to `COc1ccc(/C=C\c2onc(C)c2S(=O)(=O)N2CCC(C(=O)NCCC(C)C)CC2)cc1`, the Potency result in test [1], in test [2] and in test [4] was “inactive” each time. Further, the activation in test [3] was 8.7% [at 17.1 µM, percent relative to cAMP agonist control]; in test [6], 19.1% [at 30.8 µM]. Besides, the activity change, negative = inhibition in test [5] was -14.8% [at 30.8 µM].

`Cc1ccc(/C=C/C(=O)c2ccccc(=O)c2O)c(C)c1`: in test [1], the Potency is 44.7 µM (active). Also, the Potency result in test [2] and in test [4] was “inactive” in each case. Besides, the activation was 1.7% [at 17.1 µM, percent relative to cAMP agonist control] in test [3] and 23.8% [at 30.8 µM] in test [6]. The activity change, negative = inhibition in test [5] is 12.3% [at 30.8 µM].

Consider `O=C(O)c1ccccc1NS(=O)(=O)c1ccc(N/N=C/c2ccc(O)c(O)c2)c([N+](=O)[O-])c1`, for which, in test [1], the Potency is 8.91 µM (active). Besides, the Potency result in test [2] and in test [4] was “inactive” in each case. Further, the activation is -3.03% [at 17.1 µM, percent relative to cAMP agonist control] in test [3] and 24.6% [at 30.8 µM] in test [6]. Besides, the activity change, negative = inhibition in test [5] was -1.88% [at 30.8 µM].

As for `CCOC(=O)CN1C(=O)c2ccccc2Sc2ncccc21`, the Potency result in test [1], in test [2], in test [4], in test [5] and in test [6] was “inactive” in each case. Moreover, in test [3], the activation is 0% [at 17.1 µM, percent relative to cAMP agonist control].

For the molecule `CCC(C(=O)NCc1ccc(OC)c(OC)c1)n1nc(C)c2c(C)n(-c3ccc(C)cc3)nc2c1=O` (configuration not stated), the Potency result in test [1], in test [2], in test [3], in test [5] and in test [6] was “inactive” each time. In addition, in test [4], the outcome is “inactive [at 12.7 µM]”.

For `CC(Sc1nncn1C)C(=O)Nc1nnc(C(C)C)s1` (configuration not stated), the Potency entry in test [1], in test [2], in test [3], in test [4], in test [5] and in test [6] was “inactive” in each case.

Regarding `Cc1c(OC(C)C(=O)NC(Cc2c[nH]c3ccc(O)cc23)C(=O)O)ccc2c1oc(=O)c1ccccc12` (configuration not stated), the Potency in test [1] was 13.5 µM (active). Besides, the Potency entry in test [2], in test [3], in test [4], in test [5] and in test [6] was “inactive” throughout.

For the molecule `CCCCCCNC(=O)c1cc(-c2ccco2)nc2ccccc12`, the Potency in test [1] was 22.4 µM (active). For the same molecule, the Potency result in test [2] and in test [4] was “inactive” each time. The activation in test [3] is 3.51% [at 17.1 µM, percent relative to cAMP agonist control]; in test [6], 27.4% [at 30.8 µM]. For the same molecule, in test [5], the activity change, negative = inhibition was -13.3% [at 30.8 µM].

On to `O=C(O)CN1C(=O)/C(=C\c2ccccc2OCc2ccc(Cl)cc2Cl)SC1=S`, for which the Potency in test [1] is 44.7 µM (active). Moreover, the Potency entry in test [2] and in test [4] was “inactive” in each case. For the same molecule, the activation in test [3] was -0.613% [at 17.1 µM, percent relative to cAMP agonist control]; in test [6], 3.68% [at 30.8 µM]. For the same molecule, the activity change, negative = inhibition in test [5] was -18.8% [at 30.8 µM].

Turning to `COc1ccc(N(C)S(=O)(=O)c2cccc3nsnc23)cc1`, the Potency result in test [1], in test [2], in test [3], in test [4], in test [5] and in test [6] was “inactive” each time.

For the molecule `Nc1ccc2ccccc2c1C(=O)c1ccccc1`, the Potency entry in test [1], in test [2], in test [3], in test [4], in test [5] and in test [6] was “inactive” throughout.

On to `CSCCC(NC(=O)c1ccc(Cl)cc1)C(=O)OCC(=O)NCc1ccco1` (configuration not stated), for which the Potency entry in test [1], in test [2] and in test [4] was “inactive” throughout. The activation is 0.694% [at 17.1 µM, percent relative to cAMP agonist control] in test [3] and -1.33% [at 30.8 µM] in test [6]. For the same molecule, the activity change, negative = inhibition in test [5] is -13% [at 30.8 µM].

With `Cc1nnnn1-c1ccc(CC(=O)O)cc1`, the Potency result in test [1], in test [2] and in test [4] was “inactive” in each case. In addition, the activation is -2.24% [at 17.1 µM, percent relative to cAMP agonist control] in test [3] and -1.16% [at 30.8 µM] in test [6]. Besides, the activity change, negative = inhibition in test [5] was -6.83% [at 30.8 µM].

With `C/C(=N\NC(=O)c1cc(-c2cccc([N+](=O)[O-])c2)n[nH]1)c1ccccc1O`, in test [1], the Potency was 26.9 µM (active). In addition, the Potency entry in test [2], in test [3], in test [4], in test [5] and in test [6] was “inactive” each time.
